Measured potencies and affinities stand elsewhere. Active and inactive are the calls of the source.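 Rule for the calls: active = fitted half-maximal dose no more than twice the top valid tested dose, for compounds that lower signal; inconclusive = fit invalid, or curve flat with activity between -70 and -30; inactive = potency past limit, curve flat within ±30, or signal increasing.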
biological target: NAD-dependent protein deacylase sirtuin-5, mitochondrial (Homo sapiens) (UniProt Q9NXA8); test: blockers of sirtuin-5 peptide desuccinylation – biochemical, fluorescence imaging, cherry-pick, set 6, dose response (AID 720597); conditions: Purified SirT5, succinyl-peptide-AMC/trypsin fluorescence; series mostly up to 15 µM;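 note: lower AMC signal can also come from blocking the trypsin step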
Sequence (Q9NXA8 whole entry, looked up): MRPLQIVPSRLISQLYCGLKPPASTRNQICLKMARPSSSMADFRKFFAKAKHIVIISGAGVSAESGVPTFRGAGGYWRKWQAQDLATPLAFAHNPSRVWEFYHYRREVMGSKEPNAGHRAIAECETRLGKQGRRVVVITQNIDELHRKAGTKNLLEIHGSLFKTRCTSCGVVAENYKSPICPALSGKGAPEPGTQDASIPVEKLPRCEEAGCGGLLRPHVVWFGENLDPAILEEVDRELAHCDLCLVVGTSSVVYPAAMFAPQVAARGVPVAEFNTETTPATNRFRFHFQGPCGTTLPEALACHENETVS

outcome, inactive:
Cc1ccccc1S(=O)(=O)N1CCCCN2[C@H](CO)[C@@H](c3ccc(-c4ccccc4)cc3)[C@H]2C1
Cc1ccc(NC(=O)C2CC(=O)n3ncnc3N2)cc1 (stereo not given)
CCCC#Cc1ccc2c(c1)O[C@H](CN(C)C(=O)Nc1ccccc1F)[C@@H](C)CN([C@H](C)CO)S2(=O)=O
CN(C)C(=O)[C@@H]1[C@@H](CO)[C@@H]2Cn3c(ccc(-c4ccccc4)c3=O)[C@H]1N2CCc1ccccc1
C[C@H]1CN([C@@H](C)CO)C(=O)CCCn2cc(nn2)CO[C@H]1CN(C)Cc1ccccc1
C[C@H]1CN([C@@H](C)CO)S(=O)(=O)c2ccc(C#Cc3ccc(F)cc3)cc2O[C@@H]1CN(C)C(=O)NC1CCCCC1
Cn1cnc(CCNC(=O)C[C@@H]2CC[C@@H]3[C@H](COC[C@@H](O)CN3C(=O)Nc3ccc(Cl)cc3)O2)c1
C[C@@H]1CN([C@@H](C)CO)C(=O)c2c(c3ccccc3n2C)-c2ccccc2CO[C@@H]1CN(C)Cc1cccc(O)c1
C[C@@H]1CN([C@H](C)CO)S(=O)(=O)c2ccc(C3=CCCCC3)cc2O[C@H]1CN(C)S(=O)(=O)c1ccc(F)cc1
CO[C@@H]1CN(C)C(=O)c2ccc(NC(=O)Nc3ccccc3)cc2OC[C@@H](C)N(C(C)=O)C[C@H]1C
C[C@H](CO)N1C[C@H](C)[C@H](CN(C)C(=O)Nc2ccc(F)cc2)Oc2ccc(NC(=O)Nc3ccc(F)cc3)cc2C1=O
C[C@@H]1CN([C@H](C)CO)C(=O)c2c(c3ccccc3n2C)-c2ccccc2CO[C@H]1CN(C)S(=O)(=O)c1ccc([N+](=O)[O-])cc1
COc1ccc(S(=O)(=O)Nc2ccc3c(c2)C(=O)N([C@H](C)CO)C[C@H](C)[C@@H](CN(C)Cc2ccc(C(F)(F)F)cc2)OCCCC[C@@H](C)O3)cc1
Cc1noc(C)c1NC(=O)Nc1cccc2c1O[C@H](CN(C)Cc1ccc(Oc3ccccc3)cc1)[C@@H](C)CN([C@H](C)CO)C2=O
C[C@@H]1CN([C@H](C)CO)C(=O)c2cc(NS(=O)(=O)c3ccc(Cl)cc3)ccc2O[C@@H](C)CCCCO[C@@H]1CN(C)Cc1ccccc1
CC(C)CC#Cc1ccc2c(c1)O[C@H](CN(C)C(=O)C1CCCCC1)[C@@H](C)CN([C@@H](C)CO)S2(=O)=O
C[C@H](CO)N1C[C@H](C)[C@@H](CN(C)S(=O)(=O)c2ccc(F)cc2)Oc2cc(C#Cc3ccc(F)cc3)ccc2S1(=O)=O
CN(C)C(=O)c1cccc(-c2ccc([C@@H]3[C@H]4CN(S(C)(=O)=O)CCCCN4[C@H]3CO)cc2)c1
COc1ccc(S(=O)(=O)N(C)C[C@@H]2OCCCC[C@H](C)Oc3ccc(NS(=O)(=O)c4ccc(C)cc4)cc3C(=O)N([C@@H](C)CO)C[C@@H]2C)cc1
C[C@@H]1CN([C@H](C)CO)C(=O)c2c(c3ccccc3n2C)-c2ccccc2CO[C@H]1CN(C)Cc1cccc2c1OCCCO2
COc1ccc(NC(=O)N(C)C[C@H]2Oc3cc(C#CCC(C)C)ccc3S(=O)(=O)N([C@H](C)CO)C[C@H]2C)cc1
O=C(NCC[C@H]1CC[C@H](NC(=O)C2CC2)[C@H](CO)O1)c1cc(Cl)cc(Cl)c1
C[C@@H]1CN([C@@H](C)CO)S(=O)(=O)c2ccc(C#CC3CC3)cc2O[C@H]1CN(C)Cc1ccccc1F
C[C@@H]1CCCCO[C@@H](CN(C)Cc2ccc(C(F)(F)F)cc2)[C@H](C)CN([C@@H](C)CO)C(=O)c2cc(NS(=O)(=O)c3ccccc3)ccc2O1
COc1ccc(S(=O)(=O)N(C)C[C@H]2OCCCC[C@H](C)Oc3ccc(NS(=O)(=O)c4ccc(F)cc4)cc3C(=O)N([C@@H](C)CO)C[C@@H]2C)cc1
Cc1cccc(S(=O)(=O)N2CCCCN3[C@@H](CO)[C@H](c4ccc(-c5ccccc5)cc4)[C@@H]3C2)c1
O=C(C[C@@H]1C[C@H]2c3cc(NC(=O)Nc4ccccc4F)ccc3O[C@H]2[C@H](CO)O1)NCC1CC1
COc1cccc(S(=O)(=O)N(C)C[C@H]2Oc3cc(C4=CCCCC4)ccc3S(=O)(=O)N([C@H](C)CO)C[C@@H]2C)c1
CC(C)(C)[S@@](=O)N1Cc2cc(C(=O)O)nc(-c3cccc(-c4cccc(F)c4)c3)c2[C@H]1CCO
COc1ccc(CN(C)C[C@H]2Oc3c(NC(=O)Nc4ccc(F)cc4)cccc3C(=O)N([C@@H](C)CO)C[C@@H]2C)cc1
C[C@H](CO)N1C[C@H](C)[C@H](CN(C)Cc2ccccc2F)Oc2cc(C#CC3CC3)ccc2S1(=O)=O
COc1ccc(S(=O)(=O)Nc2ccc3c(c2)C(=O)N([C@@H](C)CO)C[C@@H](C)[C@H](CN(C)Cc2ccc(C(F)(F)F)cc2)OCCCC[C@@H](C)O3)cc1
C[C@@H]1CN([C@@H](C)CO)C(=O)c2cc(NS(=O)(=O)c3cccs3)ccc2O[C@@H](C)CCCCO[C@@H]1CN(C)Cc1ccc(C(F)(F)F)cc1
C[C@H]1CN([C@@H](C)CO)C(=O)Cc2cc(NC(=O)Nc3ccc(F)cc3)ccc2O[C@@H]1CN(C)C
C[C@@H]1CN([C@H](C)CO)C(=O)c2cc(C#CCN(C)C)cnc2O[C@@H]1CN(C)Cc1ccncc1
COc1cccc(S(=O)(=O)N(C)C[C@H]2Oc3cc(C4=CCCCC4)ccc3S(=O)(=O)N([C@H](C)CO)C[C@H]2C)c1
C[C@H](CO)N1C[C@H](C)[C@@H](CN(C)C(=O)Nc2ccc(C(F)(F)F)cc2)OCCCC[C@H](C)Oc2ccc(NS(=O)(=O)c3ccc(Cl)cc3)cc2C1=O
CC(C)NC(=O)Nc1ccc2c(c1)C(=O)N([C@H](C)CO)C[C@H](C)[C@@H](CN(C)Cc1ccc(Cl)c(Cl)c1)O2
COc1ccc(S(=O)(=O)Nc2ccc3c(c2)C(=O)N([C@@H](C)CO)C[C@@H](C)[C@@H](CN(C)S(=O)(=O)c2ccc(Cl)cc2)OCCCC[C@H](C)O3)cc1
COc1cccc(S(=O)(=O)N(C)C[C@H]2Oc3cc(C4=CCCCC4)ccc3S(=O)(=O)N([C@@H](C)CO)C[C@@H]2C)c1
